# Test results from PMC4336329 (PLoS ONE, 2015).
# Hit rate of the full screen: of about 310,000 compounds, about 14,000 (4.5%) showed an effect of 50% or more. Effects have a minus sign here. The entries come from a sample that favours strong results as a whole.
# Molecular target: human ether-à-go-go-related gene (hERG) potassium channel (human, UniProt Q12809)
# Test: primary screen, population patch clamp on CHO cells stably expressing hERG; higher = less effect of the substance
# 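Further: peak tail current of the secondary pulse compared with the same well before compound.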
# Chain of human ether-à-go-go-related gene (hERG) potassium channel (Q12809 whole entry, looked up): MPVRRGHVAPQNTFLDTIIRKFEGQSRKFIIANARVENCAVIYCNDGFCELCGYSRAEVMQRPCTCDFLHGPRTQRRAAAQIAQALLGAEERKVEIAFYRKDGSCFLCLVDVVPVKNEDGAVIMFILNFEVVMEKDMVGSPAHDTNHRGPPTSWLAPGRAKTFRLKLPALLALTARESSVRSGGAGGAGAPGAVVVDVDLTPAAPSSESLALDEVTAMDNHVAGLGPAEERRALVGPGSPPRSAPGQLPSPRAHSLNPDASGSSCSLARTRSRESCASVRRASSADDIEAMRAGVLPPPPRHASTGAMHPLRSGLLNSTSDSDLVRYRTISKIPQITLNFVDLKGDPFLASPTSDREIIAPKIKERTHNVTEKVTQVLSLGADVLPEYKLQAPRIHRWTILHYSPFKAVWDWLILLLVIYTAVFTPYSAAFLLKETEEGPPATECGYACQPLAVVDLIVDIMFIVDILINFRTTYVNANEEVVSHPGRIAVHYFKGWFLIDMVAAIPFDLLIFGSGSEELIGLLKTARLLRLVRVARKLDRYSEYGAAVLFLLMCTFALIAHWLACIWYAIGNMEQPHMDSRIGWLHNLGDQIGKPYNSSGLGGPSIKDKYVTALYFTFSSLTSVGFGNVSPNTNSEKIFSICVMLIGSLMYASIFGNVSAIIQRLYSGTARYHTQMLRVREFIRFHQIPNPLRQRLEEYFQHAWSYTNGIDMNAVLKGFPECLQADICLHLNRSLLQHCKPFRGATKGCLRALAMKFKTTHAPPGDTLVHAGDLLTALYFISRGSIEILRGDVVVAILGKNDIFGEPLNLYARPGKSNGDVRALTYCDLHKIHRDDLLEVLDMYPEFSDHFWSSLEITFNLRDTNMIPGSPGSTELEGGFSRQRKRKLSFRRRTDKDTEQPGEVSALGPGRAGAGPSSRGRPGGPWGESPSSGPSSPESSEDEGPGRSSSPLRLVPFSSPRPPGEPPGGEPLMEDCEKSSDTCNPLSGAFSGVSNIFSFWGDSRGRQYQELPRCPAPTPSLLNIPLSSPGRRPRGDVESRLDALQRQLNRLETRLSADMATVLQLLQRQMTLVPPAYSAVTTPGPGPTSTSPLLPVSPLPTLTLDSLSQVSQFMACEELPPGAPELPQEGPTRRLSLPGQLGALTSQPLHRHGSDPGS
row,Structure (SMILES),"hERG current change (%, negative = inhibition) at 10uM [%]"
1,CCC(=O)NC(c1cc(Cl)c2ccccc2c1O)C1CC1 (stereo not drawn),14.5
2,CCOC(=O)C1(CCCc2ccccc2)CCN(S(C)(=O)=O)CC1,-8.15
3,COc1ccc(NC(=O)CN2CCN(c3ccccc3F)CC2)cc1,-18.1
4,O=C(c1ccccc1)c1cn[nH]c1-c1ccccc1O,5.65
5,CCN(CC(=O)Nc1c(F)cccc1F)C(=O)c1cccnc1SC,6.33
6,COc1ccc(C(C)NC(=O)CCc2ccccc2)cc1 (stereo not drawn),10
7,Cc1cc(C)cc(C(=O)NC(CC(N)=O)c2ccc(NC3CCCCCCC3)c([N+](=O)[O-])c2)c1 (stereo not drawn),1.06
8,NC(=O)CSC1=Nc2ccccc2C2=NC(c3ccccc3)C(=O)N12 (stereo not drawn),1.61
9,CN1CCN(C(=O)c2ccc(Oc3ccc([N+](=O)[O-])cc3)cc2)CC1,-50.6
10,Cc1cc(C)nc(Nc2n[nH]c(C)n2)n1,16.4
11,CN(C)CCCNc1ncnc2scc(-c3ccccc3)c12.O=C(O)C(=O)O,-27.9
12,Cc1cc(C)cc(OCC(=O)O/N=C(\N)c2ccccn2)c1,-6.54
13,Cl.Oc1ccc(Nc2nc(N3CCCC3)c3ccccc3n2)cc1,-70.2
14,O=C(C1=NN[C@@H]2C(=O)N(c3cccc(F)c3)C(=O)[C@H]12)C(c1ccccc1)c1ccccc1,-19.2
15,COC1=C(Nc2ccccc2OC)C(=O)c2ccccc2C1=O,0.0125
16,Cc1ccc(/C=N/NC(=O)CN2CCN(Cc3ccccc3)CC2)o1,-11.7
17,Cc1ccc2nc3c(cc(C(=O)NCCc4ccccc4)c(=N)n3CC3CCCO3)c(=O)n2c1 (stereo not drawn),-76.9
18,CCCCCCCNC1=CC(=O)CC(c2ccccc2)C1 (stereo not drawn),-81.3
19,CCOc1ccc(CN(C)C(=O)CNC(=O)c2ccc(Br)o2)cc1OC,-2.55
20,Cn1c(CO)c(-c2ccccc2)c2cc([N+](=O)[O-])ccc21,10.2
21,CC(C)[N+]12CCC(CC1)C(C(O)(c1ccccc1)c1ccccc1)C2.[I-] (stereo not drawn),16.9
22,COc1cccc2cc(-c3csc(NC(=O)CCC(=O)NCCCN4CCC(C)CC4)n3)c(=O)oc12,-51.9
23,COC(=O)CSc1ccc2nnc(CCNS(=O)(=O)c3ccccc3)n2n1,24.3

row,Structure (SMILES),"hERG current change (%, negative = inhibition) at 10uM [%]"
1,CC1(C)Cc2nc3oc4c(N(CCO)Cc5ccccc5)ncnc4c3cc2CO1,-65.6
2,Cc1cn2c(=O)c(C(=O)N3CCN(c4ccccc4Cl)CC3)cnc2s1,-62.8
3,Nc1cnc(Nc2ccc(Br)cc2)nc1N.O=S(=O)(O)O,-8.72
4,O=C(/C=C/c1ccc(OCCCF)cc1)N1CCN(Cc2ccccc2)CC1,-65.6
5,Cc1ccc(SCC(=O)OCC(=O)NCc2cccs2)cc1,5.8
6,COc1ccc(C2=NN(C(C#N)c3ccc(OC)c(OC)c3)C(c3ccccc3)C2)cc1 (stereo not drawn),23.8
7,CCN(CC)S(=O)(=O)c1ccc2c(c1)nc(SCC(=O)N(C)C1CCS(=O)(=O)C1)n2CC (stereo not drawn),6.94
8,C/C=C(\C)C(=O)NNC(=O)c1sc(-c2ccccc2)nc1C,16
9,CC1CCN(c2nc3c(c(=O)[nH]c(=O)n3C)n2Cc2ccccc2)CC1,7.99
10,Cc1ccc(S(=O)(=O)N(C)C)cc1NC(=O)CSc1nnnn1-c1ccc(O)cc1,-20.9
11,NC(=O)Cn1c(=O)n(Cc2ccco2)c(=O)c2c3c(sc21)CCCCC3,5.2
12,CNc1ccc(Cl)cc1C(N)=O,26.1
13,COc1ccc(C2C(C(=O)c3ccc(C)o3)=C(O)C(=O)N2Cc2ccco2)cc1OC (stereo not drawn),21
14,CCN1CCN(CCCNC(=O)c2ccc3c(c2)N(Cc2ccccc2)CCS3)CC1,-39.3
15,CCCCCN(C(=O)CCC(=O)OCC(=O)c1ccc(C(C)(C)C)cc1)c1c(N)n(CCCC)c(=O)[nH]c1=O,-33.7
16,CCOC(=O)C1(CCc2ccccc2)CCN(C(=O)CCn2cnnn2)CC1,-43.2
17,O=C(NCCNc1nccc(C(F)(F)F)n1)c1cccs1,-11.3
18,CCc1nnc(NC(=O)CN2CCN(C(=O)c3ccccc3)CC2)s1,14.7
19,O=C(Cc1ccccc1)N1CCN(Cc2ccc([N+](=O)[O-])cc2)CC1,-63.4
20,CC1=NNC(=O)/C1=C\c1cn(-c2ccccc2)nc1-c1ccc(Cl)cc1,3.69
21,CCN1CCN(CC(=O)NC2CCCCC2)C(=O)C1=O,1.65
22,CCOc1cc2c(cc1OCC)C(c1ccc(OC)cc1)N(c1ccccc1)C(=O)C2 (stereo not drawn),-57.5
23,COc1ccc(NC(=O)c2ccc(COc3ccccc3Br)o2)c(OC)c1,10.5

row,Structure (SMILES),"hERG current change (%, negative = inhibition) at 10uM [%]"
1,S=C(NCc1cccnc1)Nc1cccc(Cl)c1,-9.78
2,O=C(CN1CCC(C(=O)c2ccc3c(c2)OCCO3)CC1)Nc1ccccc1F,-0.724
3,CC(=O)N(Cc1ccc(Br)cc1)c1cccc(C)c1C,3.64
4,COc1ccc(OC)c(NC(=O)c2c3c(nc4ccccc24)CCC3)c1,-21.8
5,CN(C)S(=O)(=O)c1cccc(NC(=O)c2ccc(OC(F)(F)F)cc2)c1,-27.8
6,CCOC(=O)c1cnn(Cc2ccccc2Cl)c1N,-11
7,COc1ccc(C)cc1NC(=O)C(c1ccccc1)N1CCNC(=O)C1 (stereo not drawn),-5.31
8,O=C(NCc1ccco1)C1CCN(S(=O)(=O)Cc2ccccc2)CC1,-5.29
9,CCc1noc(C)c1C(=O)Nc1nc(-c2ccccc2)cs1,-32.6
10,COc1cc(NC(=O)CN(C)S(=O)(=O)c2ccc(C)cc2)cc(OC)c1,-19.9
11,O=C(COc1ccc2c(c1)oc(=O)c1ccccc12)NCCN1CCOCC1,-11
12,CCn1c(CSc2nc3ccccc3s2)nnc1SCC(=O)c1ccc2c(c1)OCCO2,-10.5
13,COc1ccc(OC)c(CCNC(=O)c2ccc3c(=O)[nH]c4c(C(=O)NC(C)C)sc(=S)n4c3c2)c1,21.2
14,CCCCOC(=O)CCCc1ccc([N+](=O)[O-])cc1[N+](=O)[O-],-52
15,Cc1c(C(c2ccc(F)cc2)c2c(O)c3ccccc3oc2=O)c(=O)n(-c2ccccc2)n1C (stereo not drawn),-20.9
16,CCOc1ccc(-c2cc(C(=O)N/N=C/c3ccc(O)cc3)c3ccccc3n2)cc1,4.93
17,CCN1C(=O)CSc2ccc(C(=O)NC3CCCCC3)cc21,-5.4
18,NC(N)=Nc1ccc2[nH]c3c(c2c1)C[C@@]1(O)[C@H]2Cc4ccc(O)c5c4[C@@]1(CCN2CC1CC1)[C@H]3O5.O=C(O)C(F)(F)F,6.85
19,NNC(=O)c1ccc(Cn2cc(Cl)cn2)o1,15.6
20,O=c1cc(-c2ccc(O)c(O)c2)oc2cc(O)c(C3OC(CO)C(O)C(O)C3O)c(O)c12 (stereo not drawn),3.72
21,C=CCn1c(=O)c2c(nc3n2CCCN3CCc2ccccc2)n(C)c1=O,-19.8
22,COc1cccc(-n2cnc3c(sc4nc(N5CCOCC5)c5c(c43)CCCC5)c2=O)c1,5.92
23,COc1ccccc1/C=C/[C@@H]1C[C@H]2CN(Cc3cccc(Cl)c3)C(=O)[C@]23CCCN13,-75.4

row,Structure (SMILES),"hERG current change (%, negative = inhibition) at 10uM [%]"
1,CCOc1ccc(C(=O)N2CCN(c3ncccn3)CC2)cc1,-9.8
2,CC(CCc1ccccc1)N1CCN(C)CC1 (stereo not drawn),-20.4
3,COc1ccc(Nc2nc(C)cc(C)n2)cc1Cl.Cl,0.588
4,CCOc1ccc(OCc2ccc(C(=O)N(CC)CC)cc2)cc1,2.22
5,CC(C)c1nnc(NC(=O)CCS(=O)(=O)c2ccccc2)s1,19.5
6,O=C(c1ccccc1)N1CCN(C(=S)NCCc2ccccc2)CC1,-65.7
7,S=C(NCCc1ccccc1)N1CCN(C2CCCCC2)CC1,-63.4
8,Cc1nn(CC(=O)NCCCN2CC(C)CC(C)C2)c(=O)c2cccn12 (stereo not drawn),12.9
9,Cc1ccccc1NC(=O)c1cnn(-c2ccccc2)c1NC(=O)c1ccco1,0.329
10,Cc1cccc2cc(/C=N/NC(=O)c3ccccc3O)c(Cl)nc12,-2.17
11,CC1CC(C)CN(C(=O)c2nn(C)c3c2CS(=O)(=O)c2ccccc2-3)C1 (stereo not drawn),-12.7
12,Cc1ccc(C(c2sc3nc(C)nn3c2O)N2CCN(c3ccc(F)cc3)CC2)cc1 (stereo not drawn),-65.2
13,CCC(=O)N(CC)c1nc(-c2ccc(OC)cc2)cs1,-5.81
14,O=[N+]([O-])c1ccc(N2CCN(S(=O)(=O)c3ccccc3)CC2)cc1,-46.9
15,O=C1c2ccccc2C2NC(=O)C3(CCCCC3)N12 (stereo not drawn),7.54
16,COc1ccc(/C=N/Nc2ccc([N+](=O)[O-])cc2)cc1O,10.1
17,COc1cc(/C=C(/NC(=O)c2ccccc2)C(=O)Nc2cccc(O)c2)c([N+](=O)[O-])cc1OC,0.394
18,O=C(c1ccc(Cn2c(=S)[nH]c3ccccc3c2=O)cc1)N1CCN(c2ccccn2)CC1,8.99
19,O=C(Nc1ccc2c(c1)OCO2)C1CCCN(S(=O)(=O)c2cccs2)C1 (stereo not drawn),10.7
20,Cc1ccc(S(=O)(=O)CCC(=O)OCC(=O)c2c[nH]c3ccccc23)cc1,-8.93
21,Cc1ccc(S(=O)(=O)/N=c2\scc(C)n2C)cc1,0.491
